Inconclusive results are not listed. Entries that show only a call come without a potency. Active and inactive are the calls of the source. The call rests on the fitted dose curve; in most records, active means well fitted curve in the direction sought with a large enough effect; inconclusive means small, poorly fitted or top-dose-only effect, or effect the other way, or another doubt; inactive means no such curve, though single readings can be large or run the other way.

The target of this assay is Epidermal growth factor receptor (Homo sapiens) (UniProt P00533). Briefly: Assay for Inhibitors of the ERK Signaling Pathway using a Homogeneous Screening Assay: EGFR T790M/L858R Kinase Inhibition. To be noted: series mostly up to 65.8 µM. The source says: qHTS Assay for Inhibitors of the ERK Signaling Pathway using a Homogeneous Screening Assay
Epidermal growth factor receptor (Homo sapiens), sequence (P00533 whole entry T790M/L858R, looked up): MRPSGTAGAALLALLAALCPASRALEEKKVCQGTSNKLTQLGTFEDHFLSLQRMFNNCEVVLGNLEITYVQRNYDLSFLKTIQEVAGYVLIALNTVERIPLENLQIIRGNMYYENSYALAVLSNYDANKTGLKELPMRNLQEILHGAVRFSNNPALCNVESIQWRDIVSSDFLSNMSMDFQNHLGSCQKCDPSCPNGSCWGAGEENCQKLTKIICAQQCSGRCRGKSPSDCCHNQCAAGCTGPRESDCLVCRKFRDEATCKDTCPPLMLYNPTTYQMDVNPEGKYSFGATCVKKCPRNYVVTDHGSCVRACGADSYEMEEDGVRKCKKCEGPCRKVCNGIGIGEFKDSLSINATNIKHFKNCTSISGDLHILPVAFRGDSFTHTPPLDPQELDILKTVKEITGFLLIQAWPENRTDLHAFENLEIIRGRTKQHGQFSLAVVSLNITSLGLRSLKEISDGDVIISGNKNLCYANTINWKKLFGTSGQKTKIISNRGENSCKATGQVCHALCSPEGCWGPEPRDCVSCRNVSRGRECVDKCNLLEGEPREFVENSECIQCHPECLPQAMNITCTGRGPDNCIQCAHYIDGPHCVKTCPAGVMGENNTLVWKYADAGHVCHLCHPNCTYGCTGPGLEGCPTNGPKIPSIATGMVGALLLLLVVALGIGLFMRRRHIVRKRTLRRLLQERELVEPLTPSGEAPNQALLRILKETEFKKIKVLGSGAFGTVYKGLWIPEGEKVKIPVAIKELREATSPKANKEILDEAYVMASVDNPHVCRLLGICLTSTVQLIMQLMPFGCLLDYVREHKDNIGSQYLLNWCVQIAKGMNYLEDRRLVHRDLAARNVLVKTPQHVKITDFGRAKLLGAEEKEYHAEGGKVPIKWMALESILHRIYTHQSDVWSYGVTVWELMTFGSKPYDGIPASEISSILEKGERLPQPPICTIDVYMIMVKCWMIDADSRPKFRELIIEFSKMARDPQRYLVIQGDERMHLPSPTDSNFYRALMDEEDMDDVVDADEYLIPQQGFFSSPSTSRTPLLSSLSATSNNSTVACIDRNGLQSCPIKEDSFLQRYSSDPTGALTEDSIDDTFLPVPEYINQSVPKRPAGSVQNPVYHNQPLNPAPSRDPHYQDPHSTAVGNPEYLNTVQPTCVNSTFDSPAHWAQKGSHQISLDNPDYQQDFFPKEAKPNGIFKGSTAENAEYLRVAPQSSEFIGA
NIH Chemical Genomics Center [NCGC]
NIH Molecular Libraries Screening Centers Network [MLSCN]
Assay Submitter (PI): Dr. Wei Zheng, NCGC/NIH
The Ras/extracellular-signal-regulated kinase (ERK) mitogen activated protein (MAP) kinase signaling pathway (ERK1/2 cascade) plays is a key role in transmitting signals from the cell surface to the nucleus (Nishida and Gotoh 1993; Chang and Karin, 2001). The cascade is initiated by the small G-protein Ras, which recruits Raf […], where activation occurs. Alternatively, this pathway can be activated by elevating intracellular cAMP.
Activation of the ERK pathway is essential in increased cell division and cell survival. Sustained and constitutive activation of the ERK pathway, however, has been linked to uncontrolled cell proliferation, increased cell survival, and tumor progression. Thus, the ERK has been as an attractive target for cancer chemotherapy in the past few years (Sebolt-Leopold and Herrera, 2004). Given its physiological and pathological importance, assessment of ERK phosphorylation has been broadly performed in both basic research and drug discovery. Most assays for the measurement of ERK phosphorylation use the antibody-based detection methods, such as western blot and ELISA. These assays require multiple reagent additions with cell wash steps and are not suitable for high-throughput screening.
The current cell-based ERK phosphorylation assay was performed using AlphaScreen platform. AlphaScreen is a two bead-based proximity-dependent chemical energy transfer luminescent assay platform. The assay reagents (ERK SureFire(TM) kit) were supplied from TGR BioSciences (Australia). In the presence of specific antibodies, phosphorylated ERK will bring "donor" and "acceptor" beads to a proximity range (<200 nm), and subsequently lead a chemical luminescent reaction upon exciting donor beads with 680 nm laser. To validate pathway hits from the cell-based assay, enzyme assays consisting of EGFR tyrosine kinase, Raf and MEK were used as a means of deciphering the enzymes of target for the prioritized group of compounds derived from the HEK-293 cell based assay. The compounds were tested against significant members of the ERK signaling pathway EGFR and EGFR mutants (EGFR L858R, EGFR T790M, and EGFR L858R T790M). In order to establish the specificity of the prioritized compounds for EGFR and EGFR mutants, the compounds were also assayed against other important ERK signaling pathway enzymes, c-RAF and MEK-1.
NCGC Assay Protocol Summary:
The HTRF kinase assay (components supplied as kit by Cisbio) was chosen for the EGFR and EGFR mutant enzyme assays that applied the time resolved fluorescence resonance energy transfer (TR-FRET) principle. A peptide substrate is labeled with a biotin that can bind to XL665 labeled streptavidin and the anti-phosphoresidue antibody is labeled with Eu+. Upon phosphorylation of the substrate, the antibody binds to phosphorylated substrate that enables TR-FRET detection in homogenous assay format.
An HTRF Kinease TK assay kit (Cisbio, Bedford, MA) was used to develop the EGFR and EGFR mutant assays (Harbert et al., 2008. Harbert C, Marshall J, Soh S, Steger K. Development of a HTRF Kinase Assay for Determination of Syk Activity. Current Chemical Genomics. 1: 20-26. 2008). EGFR and EGFR mutants were obtained from Invitrogen. The assay buffer was composed of 50 mM HEPES (pH 7.0), 5 mM MgCl2, 5mM DTT, 0.1 % NaN3, 0.1 % BSA and 0.1 mM orthovanadate.
The HTRF assays were preformed according to the HTRF Kinease TK kit. Optimization for each enzyme was preformed in 384 well format (data not included). All reagents were dispensed into 1536 well plates.
(1) Enzyme, […] EGFR at 3 nM final
(2) Compound, 22 nl, Library Compounds in 0.128 to 10 mM titration series or control
(3) Reagent, 1.5 ul 10 uM ATP and 0.25 uM substrate final
(4) Incubation for 30 min, Ambient conditions
[…]
As for `COc1ccc(C(=O)c2ccc(Cl)c([N+](=O)[O-])c2)cc1`, the Potency entry is “inactive”.
In the case of `O=C(Nc1nc(-c2ccccc2)cs1)c1ccc(N2CCOCC2)c([N+](=O)[O-])c1`, the Potency entry was “inactive”.
The same measure for `Cc1ccc2nc(=O)c(NNc3ccccc3)cnc2c1`: 3.55 µM (active); for `Fc1ccc(Nc2ncnc3sc4c(c23)CCC4)cc1F`: “inactive”.
The same measure for `CCn1c(=O)c2[nH]c(-c3ccccc3)nc2n(CC)c1=O`: “inactive”; for `CNc1cccc2c1C(=O)c1ccccc1C2=O`: “inactive”.
The same measure for `Cc1nc2ccccc2nc(=O)c1NNc1ccccc1`: 3.16 µM (active); for `Cc1ccc(NNc2c(C)nc3ccccc3nc2=O)cc1`: “inactive”.
With `Cn1nc(-c2ccccn2)nc2c(=O)n(C)c(=O)nc1-2`, the Potency entry was “inactive”.
The same measure for `CCN(CC)CCC(=O)Nc1cccc2c1C(=O)c1ccccc1C2=O`: “inactive”.
The same measure for `O=C1c2ccccc2C(=O)c2c(NCCCN(CCO)CCO)cccc21`: “inactive”.
Turning to `Cn1c(=O)[nH]c2nnc(-c3ccc(Cl)c(Cl)c3)nc2c1=O`, the Potency entry is “inactive”.
`N#C/C(=C(/N)Sc1ccc(N)cc1)c1ccccc1C(F)(F)F`: the Potency entry was “inactive”.
As to `CS(=O)(=O)CCNCc1nc(-c2ccc3ncnc(Nc4ccc(OCc5cccc(F)c5)c(Cl)c4)c3c2)cs1`, the Potency result was “inactive”.
As for `Cn1nc(-c2ccc(Cl)cc2)nc2c(=O)n(C)c(=O)nc1-2`, the Potency result is “inactive”.

These data come from PubChem BioAssay AID1726 (National Center for Advancing Translational Sciences (NCATS), 2009).
